In all, about 5,000 sequences were measured (“log2 normalized fluorescence”: median about 0.089, highest 2% from about 0.81 on). The sample holds the highest values, similar sequences and a random draw of the others, so the mix is not that of the screen.

Chain of MYC (p64);MAX (p21), in MYC:MAX (P01106 16-454, chain 1 of 2): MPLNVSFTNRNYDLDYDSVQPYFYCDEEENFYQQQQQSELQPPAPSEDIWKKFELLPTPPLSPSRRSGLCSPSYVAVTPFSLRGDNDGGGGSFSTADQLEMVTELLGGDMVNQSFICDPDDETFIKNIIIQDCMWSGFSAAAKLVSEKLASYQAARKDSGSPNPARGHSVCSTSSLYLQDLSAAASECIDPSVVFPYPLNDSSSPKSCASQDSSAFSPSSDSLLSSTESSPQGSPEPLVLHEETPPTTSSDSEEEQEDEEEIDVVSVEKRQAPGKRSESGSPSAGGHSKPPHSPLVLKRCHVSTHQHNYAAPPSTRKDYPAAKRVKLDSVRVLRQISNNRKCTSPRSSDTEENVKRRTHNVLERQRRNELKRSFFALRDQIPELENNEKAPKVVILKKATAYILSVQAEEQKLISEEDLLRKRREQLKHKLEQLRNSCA
Chain of MYC (p64);MAX (p21), in MYC:MAX (P61244 other isoform, or with tags, fused parts or gaps |, chain 2 of 2): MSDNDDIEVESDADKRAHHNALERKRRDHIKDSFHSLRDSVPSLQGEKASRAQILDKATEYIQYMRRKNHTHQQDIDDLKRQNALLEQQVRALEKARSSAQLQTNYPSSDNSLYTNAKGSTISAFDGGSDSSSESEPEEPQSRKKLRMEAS

The target in this test is MYC (p64);MAX (p21), in MYC:MAX (human;human, UniProt P01106-1;P61244-2 1-439;1-151, |). The test can be described thus: protein-binding microarray (anti-MAX antibody); PBM: 15 mM Tris-HCl pH 7.5, 100 mM KCl, 0.075% NP40, 7.5 mM beta-mercaptoethanol, 375 ng/ul BSA, 8 ng/ul poly(dA-dT):(dA-dT), 550 ng complex, 60 min, room tempe; high values mean tight binding. The settings on record: protein: recombinant;recombinant; tags: 6xHis;6xHis; copies: 1;1; label: 3' end of printed strand (linker) attached to glass slide; dsDNA, one strand shown. In a few lines:
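Binding, given as log2 normalized fluorescence, was measured on a custom Agilent glass array. The array bore ~5000 unique 12-nt sequences spotted in triplicate and converted to double strands by primer extension. It was incubated with 550 ng of human His-tagged MYC:MAX or MAX:MAX dimers from E. coli for 60 min at room temperature in Tris-KCl buffer, pH 7.5, with NP40, BSA and poly(dA-dT) competitor, and bound protein was detected with anti-MAX and secondary antibodies and scanned at 543 nm.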
For the sequence “CCGGCTGAAGAGCTGTATTAATAGCTAAGATTACTATATCGACG”, the binding signal was 0.00393 log2 normalized fluorescence.
Next, “CCGGCTGACACGTAGTTTTAATAGCTAAGATTACTATATCGACG”: 0.406 log2 normalized fluorescence.
Regarding “CCGGCAGACACATGGTATTAATAGCTAAGATTACTATATCGACG”, the binding signal was 0.834 log2 normalized fluorescence.
On to “CCGGCTACTATGCCATGTTAATAGCTAAGATTACTATATCGACG”, for which the binding signal was 0.159 log2 normalized fluorescence.
As for “CCGGCTGACGACAGGTATTAATAGCTAAGATTACTATATCGACG”, the figure is 0.106 log2 normalized fluorescence.
Next, “CCGGCTAGCACGTGGTATTAATAGCTAAGATTACTATATCGACG”: 0.917 log2 normalized fluorescence; “CCGGCTGAACATGGGTATTAATAGCTAAGATTACTATATCGACG”: 0.288 log2 normalized fluorescence; “CCGGCTGACCCTTGATATTAATAGCTAAGATTACTATATCGACG”: 0.0562 log2 normalized fluorescence.
On to “CCGGCTGGCACGTGCTATTAATAGCTAAGATTACTATATCGACG”, for which the binding signal is 0.722 log2 normalized fluorescence.
Next, “CCGGCTGATCAAGGGTATTAATAGCTAAGATTACTATATCGACG”: 0.0432 log2 normalized fluorescence.
As for “CCGGCAGACACTTGGTATTAATAGCTAAGATTACTATATCGACG”, the figure is 0.421 log2 normalized fluorescence.
As for “CCGGCTGAGAGACGGTATTAATAGCTAAGATTACTATATCGACG”, the figure is -0.00994 log2 normalized fluorescence.
Consider “CCGGCGTGCACGTGGTATTAATAGCTAAGATTACTATATCGACG”, for which the binding signal was 0.856 log2 normalized fluorescence.
Next, “CCGGCAGACATGGGGTATTAATAGCTAAGATTACTATATCGACG”: 0.458 log2 normalized fluorescence.
Next, “CCGGCTGACGAGATGTATTAATAGCTAAGATTACTATATCGACG”: 0.0764 log2 normalized fluorescence.
As for “CCGGCTGATTACGAGTATTAATAGCTAAGATTACTATATCGACG”, the binding signal was 0.0125 log2 normalized fluorescence.
Consider “CCGGCTGATCGGCGGTATTAATAGCTAAGATTACTATATCGACG”, for which the binding signal is 0.0519 log2 normalized fluorescence.
As for “CCGGCTGAGCTCCCGTATTAATAGCTAAGATTACTATATCGACG”, the figure is 0.0359 log2 normalized fluorescence; as for “CCGGCCGCCACGTGGTCTTAATAGCTAAGATTACTATATCGACG”, 0.884 log2 normalized fluorescence.
As for “CCGGCAGACACGTGGTCTTAATAGCTAAGATTACTATATCGACG”, the figure is 0.904 log2 normalized fluorescence; as for “CCGGCTGAGTGAGGGTATTAATAGCTAAGATTACTATATCGACG”, 0.097 log2 normalized fluorescence.
As for “CCGGCTGAGTCCGCGTATTAATAGCTAAGATTACTATATCGACG”, the figure is 0.0725 log2 normalized fluorescence; as for “CCGGCTCTCACGTGGTATTAATAGCTAAGATTACTATATCGACG”, 0.891 log2 normalized fluorescence.
In the case of “CCGGCTGCCACGTGTTATTAATAGCTAAGATTACTATATCGACG”, the binding signal was 0.969 log2 normalized fluorescence.
Next, “CCGGCTGACACGTGCCATTAATAGCTAAGATTACTATATCGACG”: 1 log2 normalized fluorescence; “CCGGCGCCCACGTGGTATTAATAGCTAAGATTACTATATCGACG”: 0.862 log2 normalized fluorescence.
As for “CCGGCTGACACGTGGTCTTAATAGCTAAGATTACTATATCGACG”, the figure is 1.02 log2 normalized fluorescence.
In the case of “CCGGCTGACACGTGTCCTTAATAGCTAAGATTACTATATCGACG”, the binding signal was 0.926 log2 normalized fluorescence.
“CCGGCTTAGACGTGGTATTAATAGCTAAGATTACTATATCGACG”: the binding signal is 0.235 log2 normalized fluorescence.
On to “CCGGCTGAGACGTGGTCTTAATAGCTAAGATTACTATATCGACG”, for which the binding signal was 0.229 log2 normalized fluorescence.
Next, “CCGGCTGACCAAAGGTATTAATAGCTAAGATTACTATATCGACG”: 0.0357 log2 normalized fluorescence; “CCGGCAGACACGTGATATTAATAGCTAAGATTACTATATCGACG”: 0.851 log2 normalized fluorescence.
With “CCGGCAGACACGTCGTATTAATAGCTAAGATTACTATATCGACG”, the binding signal was 0.32 log2 normalized fluorescence.
Consider “CCGGCTGAGTGACAGTATTAATAGCTAAGATTACTATATCGACG”, for which the binding signal was 0.00932 log2 normalized fluorescence.
Next, “CCGGCTGATGCGCAGTATTAATAGCTAAGATTACTATATCGACG”: 0.0262 log2 normalized fluorescence; “CCGGCTGTCATGTGGTATTAATAGCTAAGATTACTATATCGACG”: 0.631 log2 normalized fluorescence.
Next, “CCGGCTGACACGTGAGCTTAATAGCTAAGATTACTATATCGACG”: 0.713 log2 normalized fluorescence; “CCGGCTGACACGTGTACTTAATAGCTAAGATTACTATATCGACG”: 0.823 log2 normalized fluorescence.
As for “CCGGCTGAGGGTCGGTATTAATAGCTAAGATTACTATATCGACG”, the figure is 0.137 log2 normalized fluorescence; as for “CCGGCTTACAAGTGTTATTAATAGCTAAGATTACTATATCGACG”, 0.479 log2 normalized fluorescence.
Take “CCGGCTGACTAGTAGTATTAATAGCTAAGATTACTATATCGACG”: the binding signal was -0.00827 log2 normalized fluorescence.
Next, “CCGGCTGAGGGTAGGTATTAATAGCTAAGATTACTATATCGACG”: 0.0237 log2 normalized fluorescence; “CCGGCCGACGCGTGGTATTAATAGCTAAGATTACTATATCGACG”: 0.626 log2 normalized fluorescence; “CCGGCTGCATCGTGGTATTAATAGCTAAGATTACTATATCGACG”: 0.636 log2 normalized fluorescence.
As to “CCGGCCGACACCTGTTATTAATAGCTAAGATTACTATATCGACG”, the binding signal is 0.432 log2 normalized fluorescence.
As for “CCGGCTGAGGTGACGTATTAATAGCTAAGATTACTATATCGACG”, the figure is 0.0346 log2 normalized fluorescence; as for “CCGGCTGAATCAATGTATTAATAGCTAAGATTACTATATCGACG”, 0.252 log2 normalized fluorescence; as for “CCGGCTGAGCGCAGGTATTAATAGCTAAGATTACTATATCGACG”, 0.113 log2 normalized fluorescence.
As to “CCGGCTCACATGTGGTATTAATAGCTAAGATTACTATATCGACG”, the binding signal was 0.918 log2 normalized fluorescence.
For the sequence “CCGGCTGATGTTAGGTATTAATAGCTAAGATTACTATATCGACG”, the binding signal was 0.122 log2 normalized fluorescence.
Next, “CCGGCTGAATTCCCGTATTAATAGCTAAGATTACTATATCGACG”: 0.003 log2 normalized fluorescence; “CCGGCTTGCACTTGGTATTAATAGCTAAGATTACTATATCGACG”: 0.318 log2 normalized fluorescence.
Next, “CCGGCTGAACAAGGGTATTAATAGCTAAGATTACTATATCGACG”: 0.093 log2 normalized fluorescence.
Next, “CCGGCTGACTCTTGGTATTAATAGCTAAGATTACTATATCGACG”: 0.16 log2 normalized fluorescence; “CCGGCCGACACGTGCTATTAATAGCTAAGATTACTATATCGACG”: 0.722 log2 normalized fluorescence.

The record behind these values is article PMC5515408, “Sequence-specific DNA binding by MYC/MAX to low-affinity non-E-box motifs”.
